“And” between values parts separate entries of the source, which are not always exact repeats. Equal values may be shown once. The campaign covered roughly 5,500 compounds. About 2,000 (36%) were called active. About 18% were inconclusive and are not listed. Cut-off read from the data, not from the text of the source: active = normalized growth mostly below about 0.91 (no sharp cut-off); inconclusive = no clear call, values can overlap the other calls; inactive = mostly above about 0.92. The list shows a part of the results.
Test: chemical genetic growth profiling, strain panel (AID 1159580);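 note: tested at 20 µM; growth read once vehicle control cultures reached saturation at 30 °C; 1 = growth at the plate median or of vehicle wells; lower values mean less growth of the strain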
Details: S. cerevisiae deletion strains, growth OD

Measured: normalized growth

CNC(=O)CSP(=S)(OC)OC
inactive: locus YAL013W, strain DEP1, hits give low values 1.02 | locus YAL021C, strain ccr4, hits give low values 1.01 | locus YAL026C, strain drs2, hits give low values 1.01 | locus YAL030W, strain snc1, hits give low values 1.01 | locus YBL061C, strain skt5, hits give low values 1.03 | locus YBR009C, strain hhf1, hits give low values 0.999 | locus YBR021W, strain FUR4, hits give low values 0.994 | locus YBR023C, strain chs3, hits give low values 1.03 | locus YBR171W, strain sec66, hits give low values 1.03 | locus YBR229C, strain ROT2, hits give low values 1.01 | locus YBR231C, strain swc5, hits give low values 1.01 | locus YBR279W, strain paf1, hits give low values 1.01 | locus YCL011C, strain gbp2, hits give low values 1.02 | locus YCL016C, strain dcc1, hits give low values 1.02 | locus YCL029C, strain bik1, hits give low values 1.01 | locus YCL061C, strain MRC1, hits give low values 1.01 | locus YCL069W, strain vba3, hits give low values 1.02 | locus YCR088W, strain abp1, hits give low values 1.01 | locus YDL005C, strain med2, hits give low values 1.03 | locus YDL035C, strain GPR1, hits give low values 1.02 | locus YDL040C, strain nat1, hits give low values 1.02 | locus YDL074C, strain BRE1, hits give low values 0.971 | locus YDL101C, strain DUN1, hits give low values 1 | locus YDL134C, strain PPH21, hits give low values 1 | locus YDL185W, strain tfp1, hits give low values 1.03 | locus YDL192W, strain arf1, hits give low values 1.02 | locus YDR001C, strain nth1, hits give low values 1.01 | locus YDR069C, strain doa4, hits give low values 1.02 | locus YDR101C, strain arx1, hits give low values 1.02 | locus YDR137W, strain rgp1, hits give low values 1.03 | locus YDR150W, strain NUM1, hits give low values 1.01 | locus YDR159W, strain sac3, hits give low values 1.02 | locus YDR162C, strain NBP2, hits give low values 1.01 | locus YDR195W, strain ref2 0.99 | locus YDR297W, strain sur2, hits give low values 1.01 | locus YDR318W, strain mcm21, hits give low values 1.02 | locus YDR334W, strain swr1, hits give low values 1.02 | locus YDR335W, strain msn5, hits give low values 1.01 | locus YDR388W, hits give low values 1.02 | locus YDR392W, strain spt3, hits give low values 1.01 | locus YDR502C, strain sam2, hits give low values 1.02 | locus YEL003W, strain gim4, hits give low values 1.01 | locus YEL037C, strain rad23, hits give low values 1.02 | locus YEL061C, strain CIN8 (second series), hits give low values 1.01 | locus YEL061C, strain CIN8, hits give low values 1.01 | locus YER015W, strain faa2, hits give low values 1.02 | locus YER016W, strain bim1, hits give low values 1.02 | locus YER110C, hits give low values 1.02 | locus YER111C, strain swi4, hits give low values 1.01 | locus YER155C, strain BEM2 (second series), hits give low values 1.02 | locus YER155C, strain BEM2, hits give low values 1.01 | locus YER167W, strain BCK2, hits give low values 1.01 | locus YFR010W, strain ubp6, hits give low values 1.01 | locus YGL078C, strain dbp3, hits give low values 1.02 | locus YGL086W, strain mad1, hits give low values 1.01 | locus YGL167C, strain pmr1, hits give low values 1.02 | locus YGL173C, strain kem1, hits give low values 1.02 | locus YGL227W, strain vid30, hits give low values 1.01 | locus YGL240W, strain doc1, hits give low values 1 | locus YGL248W, strain PDE1, hits give low values 1 | locus YGL253W, strain hxk2, hits give low values 1.03 | locus YGR078C, strain PAC10, hits give low values 1.02 | locus YGR135W, strain pre9, hits give low values 1.01 | locus YGR229C, strain SMI1, hits give low values 1.03 | locus YGR252W, strain gcn5, hits give low values 0.995 | locus YHR013C, strain ard1, hits give low values 1.01 | locus YHR027C, strain rpn1, hits give low values 1.02 | locus YHR030C, strain SLT2, hits give low values 1.03 and 1.08 | locus YHR079C, strain IRE1 (second series), hits give low values 1.02 | locus YHR079C, strain IRE1, hits give low values 1.04 | locus YHR094C, strain hxt1, hits give low values 1.02 | locus YHR129C, strain ARP1, hits give low values 1.01 | locus YHR142W, strain chs7, hits give low values 1.03 | locus YHR200W, strain rpn10, hits give low values 1.02 | locus YIL066C, strain RNR3, hits give low values 1.04 | locus YIL073C, strain SPO22, hits give low values 1.09 | locus YIL125W, strain kgd1, hits give low values 1.01 | locus YIR030C, strain dcg1, hits give low values 1.03 | locus YJL092W, strain hpr5, hits give low values 1.01 | locus YJL095W, strain BCK1 (second series), hits give low values 1.03 | locus YJL095W, strain BCK1, hits give low values 1 and 1.08 | locus YJL115W, strain asf1, hits give low values 1.01 | locus YJL129C, strain trk1, hits give low values 1.03 | locus YJL134W, strain LCB3, hits give low values 1 | locus YJL154C, strain vps35, hits give low values 1.01 | locus YJL164C, strain tpk1, hits give low values 1.02 | locus YJL166W, strain qcr8, hits give low values 1 | locus YJL168C, strain set2, hits give low values 1.02 | locus YJL187C, strain SWE1 (second series), hits give low values 1.02 | locus YJR043C, strain POL32, hits give low values 0.998 | locus YJR066W, strain TOR1, hits give low values 0.992
